Rows were chosen to be rich in hits. Some 1.4% of all compounds tested hit in one or more screens of this group.
SARS 3CLpro inh = SARS-CoV 3CLpro protease inhibition; P0C6X7; recombinant SARS-CoV 3CLpro, quenched FRET peptide cleavage; inhibition, % at 6 µM; 0.14% of 290,000 active; AID 1706; in the data active = inhibition above about 12%
Mtb hypoxia rep = inhibitors of hypoxia-regulated fluorescent reporter in Mycobacterium tuberculosis; M. tuberculosis hypoxia-regulated fluorescent reporter, fluorescence; fluorescence inhibition, % (test concentration not listed); 0.1% of 300,000 active; in the data active = fluorescence inhibition mostly above about 23%, no sharp cut-off; inactive = mostly below about 17%
RecA intein inh = blocks M. tuberculosis RecA intein splicing; cell-free RecA intein splicing, fluorescence; 0.75% of 290,000 active; inhibition, % (test concentration not listed); P9WHJ3; AID 2221; in the data active = inhibition above about 30%;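 note: 0% = vehicle wells and 100% = reference inhibitor control wells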
Target sequence (P9WHJ3 whole entry, looked up): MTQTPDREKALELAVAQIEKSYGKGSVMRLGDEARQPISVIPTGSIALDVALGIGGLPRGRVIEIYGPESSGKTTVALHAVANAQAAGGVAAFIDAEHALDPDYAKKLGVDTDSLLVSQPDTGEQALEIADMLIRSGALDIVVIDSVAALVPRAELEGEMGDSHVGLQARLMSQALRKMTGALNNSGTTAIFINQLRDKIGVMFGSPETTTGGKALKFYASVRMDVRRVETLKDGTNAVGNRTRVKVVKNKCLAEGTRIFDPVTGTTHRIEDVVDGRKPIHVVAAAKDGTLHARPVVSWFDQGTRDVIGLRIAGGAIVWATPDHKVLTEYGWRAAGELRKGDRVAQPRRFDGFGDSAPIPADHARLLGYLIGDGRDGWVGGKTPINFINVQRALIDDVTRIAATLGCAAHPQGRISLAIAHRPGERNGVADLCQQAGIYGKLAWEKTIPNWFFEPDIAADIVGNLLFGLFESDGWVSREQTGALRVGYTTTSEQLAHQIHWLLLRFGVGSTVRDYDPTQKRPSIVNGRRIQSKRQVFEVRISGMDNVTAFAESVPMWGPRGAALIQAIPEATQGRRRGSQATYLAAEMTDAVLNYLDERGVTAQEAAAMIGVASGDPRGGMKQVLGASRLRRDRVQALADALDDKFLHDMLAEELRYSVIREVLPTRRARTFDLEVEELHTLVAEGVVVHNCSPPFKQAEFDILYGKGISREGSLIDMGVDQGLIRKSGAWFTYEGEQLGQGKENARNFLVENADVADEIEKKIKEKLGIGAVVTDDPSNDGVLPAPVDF
PrPC surface inh = reduces human prion protein on the cell surface; AID 720596; cell surface PrPC, TR-FRET read-out; 0.43% of 370,000 active; inhibition, % at 13.8 µM; P04156; in the data active = inhibition above about 24%; note: 0% = median of the test wells and 100% = reference compound wells
BJeLR lethal = kills HRASV12-expressing BJeLR cells; AID 1554; 0.17% of 300,000 active; inhibition, % (test concentration not listed); BJeLR (HRASV12) viability, CellTiter-Glo ATP luminescence, 48 h; in the data active = inhibition above about 50%
PrP UTR inh = suppresses PrP 5' UTR mRNA reporter expression | cell-based PrP 5' UTR mRNA reporter, plate reader | inhibition, % (concentration not given with the values) | 0.35% of 340,000 active | AID 488862; in the data active = inhibition above about 52%; note: 0 = median of the neutral control wells
The depositor's hits bear a star; · = no result given.

SMILES	SARS 3CLpro inh	Mtb hypoxia rep	RecA intein inh	PrPC surface inh	BJeLR lethal	PrP UTR inh
COc1ccc(S(=O)(=O)Nc2cccc3c2OC(CN(C)S(=O)(=O)c2ccc(Cl)cc2)C(C)CN(C(C)CO)C3=O)cc1 (stereo not given)	·	-6	·	·	·	·
Cc1ccc(NC=C(C#N)c2ccsc2)cc1C	·	7	·	·	·	·
C/C(CC(=O)Nc1cc(C)ccn1)=N\NC(=O)c1ccc(C)cc1	-4	·	62*	-2	3	-6
CC1(C)SC2C(NC(=O)C(N)c3ccccc3)C(=O)N2C1C(=O)OC1OC(=O)c2ccccc21 (stereo not given)	·	22	·	·	·	·
O=S(=O)(O)c1cccc(N=Nc2c(O)ccc3ccccc23)c1	4	36*	-1	-48	-7	-3
CCN1C(=O)C2C(c3ccc(-c4ccc(C(C)=O)cc4)c(OC)c3)N3CCCC[C@@]3(C(=O)OC)C2C1=O (stereo not given in full)	·	-11	·	·	·	·
COc1cc(/C=C/c2ccc3cccc([N+](=O)[O-])c3n2)ccc1OCC(=O)O	3	6	10	-39	9	-1
CN1C(=O)C(C)(C)c2cc(S(=O)(=O)N3CCCC3C(=O)NCc3ccc(F)cc3)ccc21 (stereo not given)	-3	2	-1	4	3	-26
On1ccccc1=S	·	·	·	42*	·	-37
O=C(NN=C/C(Cl)=C/c1ccccc1)c1ccco1	·	7	·	·	·	·
Cc1nnc(N/N=C/c2cccc(OCc3ccc(Cl)c(Cl)c3)c2)n1N	-1	·	74*	5	0	-11
C=CC1c2c(F)cccc2N(S(=O)(=O)c2ccc(C)cc2)C(c2ccc(C(=O)OC)cc2)C1(C#N)C#N (stereo not given)	·	-6	·	·	·	·
O=S1(=O)CCOC2Cc3ccccc3C2N1Cc1ccccc1 (stereo not given)	·	-2	·	·	·	·
O=[N+]([O-])c1cc(-c2nnc(Nc3ccccc3)c3ccccc23)ccc1N1CCOCC1	-1	-3	·	-10	10	-13
CSC(=NS(=O)(=O)c1cccs1)Nc1ccc(N2CCOCC2)cc1	·	9	·	·	·	·
O=C(NN=Cc1cc2c(cc1[N+](=O)[O-])OCO2)c1cccnc1	·	-1	·	·	·	·
COC(=O)c1ccc(-c2noc(CN3CCCC(CNC(C)=O)C3)n2)cc1 (stereo not given)	4	9	1	3	-1	58*
CC(C)C(=O)Nc1ccc(C(=O)NCc2cccnc2)cc1	-2	6	-1	-2	78*	-8
Cc1ccc(C(=O)N2CCN(c3ccc(NC(=O)c4cccnc4)cc3)CC2)cc1	3	·	-7	0	-4	-8
C=CS(=O)(=O)c1ccc(Oc2ccc(S(=O)(=O)C=C)cc2)cc1	-5	11	9	64*	37	2
COc1cc(-c2cc(C(=O)Nc3ccncc3)c3ccccc3n2)cc(OC)c1OC	·	22*	·	-9	·	-24
COc1ccc(C(NC(C)=O)c2cc(Cl)c3cccnc3c2O)cc1 (stereo not given)	-4	5	-2	28*	22	-3
Cc1cc(C)cc(NC(=S)N=Nc2c(O)n(C)c3ccc(S(=O)(=O)N4CCOCC4)cc23)c1	2	6	-1	-9	0	27
CCOC(=O)N1CCN(C(=O)/C(=C/c2ccccc2OC)NC(=O)c2ccccc2)CC1	-6	8	-1	-3	3	-19
NCCCCC1CNC(=O)C(=O)N1CCCCC1CCCCC1 (stereo not given)	·	-3	·	·	·	·
SMILES	SARS 3CLpro inh	Mtb hypoxia rep	RecA intein inh	PrPC surface inh	BJeLR lethal	PrP UTR inh
Cc1n[nH]c(=S)n1N=Cc1ccccc1OCc1ccc(Cl)cc1	·	6	·	·	·	·
COc1ccc(-c2cc3nc(C)cc(N)n3n2)cc1	-7	10	·	-1	51*	-3
NS(=O)(=O)c1ccc(NC(=O)Nc2ccccc2)cc1	6	-2	·	-4	2	-27
COc1ccc2[nH]c(=O)c(CN(C3CCCCC3)C(c3nnnn3Cc3ccco3)C(C)C)cc2c1 (stereo not given)	4	·	33*	·	2	-15
O=C(NCc1nc2ccccc2[nH]1)C1=CC(c2ccccc2)CC(OCCCCO)O1 (stereo not given)	·	1	·	·	·	·
CCCS(=O)(=O)N1CCN(Cc2ccc3c(c2)c2ccccc2n3CC)CC1	0	41*	6	-11	-11	-17
CCN(CC)c1ccc(C=C2NC(=O)NC2=O)cc1	·	5	·	·	·	·
CCN1C(=O)/C(=C2\C=Cc3ccccc3N2CC)SC1=S	1	37*	2	-17	7	-16
COCCOC(=O)c1[nH]c2c(c1C)C(=O)CC(c1ccco1)C2 (stereo not given)	-3	·	1	4	16	-5
Cc1nc2ccccn2c1-c1csc(Nc2cccc(O)c2)n1	0	-3	4	-5	55*	-20
COC(=O)NN=C(C)c1ccc(OC(F)F)cc1	·	17	·	·	·	·
CC1CCN(C(=O)C2CCN(c3ncnc4c3nc3n4CCCCC3)CC2)CC1	-3	28*	-6	7	-7	-8
O=C(CCl)Nc1cn(-c2ccccc2)nc1-c1ccccc1	12	·	40*	-1	1	-20
O=Cc1sc(=O)n(Cc2cccc(C(=O)O)c2)c1Cl	5	1	54*	4	5	-25
Cc1ccc(NC(=O)CSc2ccccc2)cc1S(=O)(=O)N1CCCCC1	·	5	·	11	·	-3
O=C(O)c1ccc([N+](=O)[O-])c2c1C(=O)c1ccccc1C2=O	·	11	47*	-72	-3	-11
O=c1cc(C=Cc2ccccc2)oc2c1ccc1ccccc12	·	7	·	·	·	·
CN(C)CCCNc1c2ccccc2nc2ccccc12	1	9	-47	-21	69*	·
COc1ccc(-c2oc(=O)c3cc(OC)c(OC)cc3c2/C=C/c2ccc(OC(C)=O)cc2)cc1	·	·	·	0	·	2
COc1ccc(C(=O)COC(=O)CNC(=O)c2ccc(C)s2)c(OC)c1	·	35*	·	-1	·	-22
CCC(C)C1COCCS(=O)(=O)N1Cc1ccc(Br)cc1 (stereo not given)	·	4	·	·	·	·
CC(C)N(CC(=O)Nc1ccc(Cl)cc1C(F)(F)F)C(=O)CCl	1	1	59*	-8	-6	-6
CCC(=O)Nc1cccc(-c2ccc(N3CCC(C)CC3)nn2)c1	1	-3	2	-8	-13	24
COc1ccc(CCNc2nnc(Sc3nnnn3-c3ccccc3)s2)cc1OC	-4	4	14	9	60*	-11

Source: PubChem (several laboratories)
